According to PubChem BioAssay (NCATS):
Inconclusive results are not listed. Where a call stands in place of a potency, no number is given. The source made the active and inactive calls. Calls follow the shape of the dose curve; as a rule, active = well fitted inhibition curve with a large enough effect; inconclusive = small, poorly fitted or top-dose-only effect; inactive = no such curve, though single readings can be large or run the other way. Where a SMILES comes first, the peptide text is derived from it. [ ]: non-standard residue; d: D form. 2Abz = Nc1ccccc1C(=O)O

What follows are molecules tested on Zika virus NS2B-NS3 protease (linked construct) (assay: Primary screen NINDS Rhodamine qHTS for Zika virus inhibitors (AID 1347160; also: nearly all actives have a fitted effect of over 55% in size)). Conditions: purified NS2B-NS3 protease, Rhodamine110 substrate fluorescence; series mostly up to 57.1 µM.
In short: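 Purified linked NS2B-NS3 protease (NS2B hydrophilic domain joined to NS3 protease by flexible linker), 25 nM in 10 mM Tris-HCl pH 8.0, 0.01% Tween 20. Compounds titrated, 15 min preincubation at room temperature; 1.5 microM Rhodamine110 substrate, FITC fluorescence change over 15 min.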
Potency is read from the fitted curve at half-maximal effect.

Row | SMILES | Potency | outcome
1 | CC1CCC2(O1)C(C)(C)CC(O[C@@H]1O[C@H](CO[C@@H]3OC[C@](O)(CO)[C@H]3O)[C@@H](O)[C@H](O)[C@H]1O)CC2(C)O (some centres not stated) | inactive | –
2 | C#C[C@]1(O)CC[C@H]2[C@@H]3CCC4=C/C(=N/O)CC[C@@H]4[C@H]3CC[C@@]21CC | inactive | –
3 | COc1ccc(C[C@H](N)C(=O)N[C@H]2[C@@H](O)[C@H](n3cnc4c(N(C)C)ncnc43)O[C@@H]2CO)cc1 | inactive | –
4 | CC(=O)[C@@H]1CC[C@]2(C(=O)O)CC[C@]3(C)C(CCC4[C@@]5(C)CC[C@H](O)C(C)(C)C5CC[C@]43C)C12 (some centres not stated) | inactive | –
5 | CC(C)C1=CC2=CCC3[C@](C)(CCC[C@@]3(C)C(=O)O)C2CC1O (some centres not stated) | inactive | –
6 | CC1(C)CC2C(O)C3=C(CC(C)(O)C2C1)C(=O)OC3O (configuration not stated) | inactive | –
7 | CC1=C2C(=O)O[C@@H](c3ccoc3)[C@]2(C)CCC1 | inactive | –
8 | C=C1CCC2[C@@](C)(C=O)CCC[C@]2(C)[C@H]1CC/C(C)=C/CO (some centres not stated) | inactive | –
9 | COc1ccc2cc(OCC3(C(=O)O)CN(C(=O)c4ccc(F)cc4)C3)ccc2c1 | inactive | –
10 | C/C=C(\C)C(=O)O[C@H]1[C@H](O)[C@]2(COC(C)=O)[C@H](O)C[C@]3(C)C(=CCC4[C@@]5(C)CC[C@H](O[C@@H]6O[C@H](C(=O)O)[C@@H](O[C@@H]7O[C@H](CO)[C@@H](O)[C@H](O)[C@H]7O)[C@H](O)[C@H]6O[C@@H]6O[C@H](CO)[C@@H](O)[C@H](O)[C@H]6O)[C@](C)(CO)C5CC[C@]43C)[C@@H]2CC1(C)C (some centres not stated) | inactive | –
11 | COC(=O)C1C(CC(C)=O)C=CC(O)C12Oc1cc(C)cc(O)c1C2=O (configuration not stated) | inactive | –
12 | COc1ccc([C@@H]2N[C@H](C(=O)O)Cc3c2[nH]c2ccccc32)cc1CN1CCN(c2ccccc2F)CC1 | inactive | –
13 | CC[C@@H](c1ccc(F)c(F)c1)n1c(C(=O)OC)c(-c2ccno2)[nH]c1=S | inactive | –
14 | CC1(C)O[C@@]2(C)CC[C@@H]1C[C@@H]2OC1OC(CO)C(O)C(O)C1O (some centres not stated) | 11.2 µM (active) | –
15 | CCC(C)/C=C(C)/C=C/C1=CC2=C(Cl)C(=O)C(C)(OC(C)=O)C(=O)C2=CN1CCCC(=O)O (configuration not stated) | inactive | –
16 | CC(=O)O[C@H]1C[C@@H]2[C@]3(CC[C@]4(C)[C@@H](C5(C)CCC(C(C)(C)O)O5)[C@@H](O)C[C@@]24C)C[C@@]32CC[C@H](O[C@@H]3OC[C@@H](O)[C@H](O)[C@H]3O)C(C)(C)[C@H]12 (some centres not stated) | inactive | –
17 | CC(=O)C1CCC2(C)C3=C(CCC12C)C1(C)CCC(=O)C(C)(C)C1CC3 (configuration not stated) | inactive | –
18 | C(#Cc1cccc(CN2CCOCC2)c1)CCN1CCCCC1 | inactive | –
19 | O=C(/C=C/c1ccccc1)OCC1=CC[C@@H]2C(C(=O)O)=CO[C@@H](O[C@@H]3O[C@H](CO)[C@@H](O)[C@H](O)[C@H]3O)[C@H]12 | inactive | –

Row | SMILES | Potency | outcome
20 | CC(C)C1(O[C@@H]2O[C@H](CO)[C@@H](O)[C@H](O)[C@H]2O)CC=C(CO)CC1 (some centres not stated) | inactive | –
21 | C[C@@H]1O[C@@H](O[C@H]2[C@H](O)[C@@H](C(=O)O)O[C@@H](O[C@H]3CC[C@@]4(C)C(CC[C@]5(C)C4CC=C4C6CC(C)(C)CC[C@]6(C(=O)O)CC[C@]45C)C3(C)C)[C@@H]2O[C@@H]2O[C@H](CO)[C@@H](O)[C@H](O)[C@H]2O)[C@H](O)[C@H](O)[C@H]1O (some centres not stated) | inactive | –
22 | CC(=O)OCC(=O)O[C@@H]1[C@H]2[C@@H](OC(=O)c3ccccc3)[C@@H](C)C[C@]2(O)[C@H](OC(C)=O)C2(C)[C@H]3CC(C)(C)C(=O)[C@@H]3CC1(OC(C)=O)[C@@H]2OC(C)=O (some centres not stated) | inactive | –
23 | CC1(C)CCC(C)(C)c2cc([C@@H](O)C(=O)Nc3ccc(C(=O)O)cc3F)ccc21 | 14.1 µM (active) | –
24 | C[C@H]1C[C@H]2[C@@H]3CCC4=CC(=O)C=C[C@]4(C)[C@@]3(F)[C@@H](O)C[C@]2(C)[C@@]1(O)C(=O)COP(=O)(O)O | inactive | –
25 | O=C(O)CCc1cccc(O[C@@H]2O[C@H](CO)[C@@H](O)[C@H](O)[C@H]2O)c1O | inactive | –
26 | C=C1CCC2C(C)(C)C(O)CCC2(C)C1CCC(C)CCOC(=O)CCC(=O)O (configuration not stated) | inactive | –
27 | C/C=C/C=C/C(CC(=O)O)Nc1ccc(C=O)cc1 (configuration not stated) | 49.3 µM (active) | –
28 | CC(=O)c1cnc2ccc(-c3cc(Cl)c(O)c(Cl)c3)nc2c1NC1CCC(CN(C)C)CC1 (configuration not stated) | – | inactive; activator [at 10.7 µM]
29 | CC(C)C1=CC2=CCC3[C@](C)(CCC[C@@]3(C)C(=O)O)C2CC1=O (some centres not stated) | inactive | –
30 | C[C@@H]1C[C@H](O)/C=C/[C@H](O)[C@@H](O)CC(=O)O1 | inactive | –
31 | CCC(C)C1NC(=O)C2CCCN2C(=O)C(C(C)C)NC(=O)c2ccccc2NC(=O)C(Cc2ccc(O)cc2)NC(=O)C(C)NC(=O)C(C(C)O)NC1=O (configuration not stated) (cyclo([2Abz]VPITAY); configuration not given here) | inactive | –
32 | CCC[C@@H]1C[C@@H](C(=O)N[C@@H]([C@H]2O[C@H](SC)[C@H](O)[C@@H](O)[C@@H]2O)[C@@H](C)O)N(C)C1 | inactive | –
33 | C=CC1C(O[C@@H]2O[C@H](CO)[C@@H](O)[C@H](O)[C@H]2O)OC=C(C(=O)OC)C1CC(=O)O (some centres not stated) | inactive | –
34 | C[C@@H]1O[C@@H](O[C@H]2[C@H](OC(=O)C34CCC(C)(C)CC3C3=CCC5C6(C)CC(O)C(O[C@@H]7O[C@H](CO)[C@@H](O)[C@H](O)[C@H]7O)C(C)(C(=O)O)C6CCC5(C)C3(CO)CC4)O[C@H](C)[C@H](O)[C@@H]2O)[C@H](O)[C@H](O)[C@H]1O[C@@H]1OC[C@@H](O)[C@H](O)[C@H]1O (some centres not stated) | inactive | –
35 | c1ccc(Nc2nc3c(s2)CCCc2[nH]ncc2-3)nc1 | inactive | –
36 | CC(=O)Oc1cc2c(s1)CCN([C@H](C(=O)C1CC1)c1ccccc1F)C2 | inactive | –
37 | C=C[C@@]1(C)CC(=O)C2[C@](C)(O1)[C@@H](OC(C)=O)[C@@H](O)[C@H]1C(C)(C)CCC[C@]21C (some centres not stated) | inactive | –
